In the supplement of paper PMC8728848:
Only a selection was taken, and the strongest signals are over-represented in it overall.

Assays:
Test in all cases: glycan array binding signal (z-score within array); higher = stronger binding
Settings in all cases: glycan notation: IUPAC condensed, linker removed
[1] = target: Fuc(a1-2)Gal(b1-3)GalNAc(b1-4)[Neu5Ac(a2-3)]Gal(b1-4)Glc
In short: (§1)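 Glycan array data came from 3228 arrays in the Consortium for Functional Glycomics database, and only arrays with an available protein sequence were kept. Glycan names were put into IUPAC-condensed notation, and columns mapping to the same glycan were averaged. The binding signal is a within-array Z-score, averaged across arrays of one protein sequence run at different concentrations or buffers and across linkers. A negative Z-score can be read as non-binding.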

[2] = target: Fuc(a1-2)[GalNAc(a1-3)]Gal(b1-4)[Fuc(a1-3)]GlcNAc
In short: as §1

[3] = target: Gal(b1-3)GlcNAc(b1-3)Gal(b1-4)GlcNAc
In short: as §1

[4] = target: Gal(b1-4)GlcNAc(b1-3)[Gal(b1-4)GlcNAc(b1-6)]GalNAc
In short: as §1

[5] = target: Gal3S6S(b1-4)GlcNAc6S
In short: as §1

[6] = target: Glc(a1-4)Glc
In short: as §1

[7] = target: GlcNAc(b1-4)Gal(b1-4)GlcNAc
In short: as §1

[8] = target: Man(a1-2)Man(a1-2)Man(a1-3)Man
In short: as §1

[9] = target: Man(a1-2)Man(a1-2)Man(a1-6)[Man(a1-3)]Man
In short: as §1

[10] = target: Man(a1-2)Man(a1-3)[Man(a1-6)]Man(a1-6)[Man(a1-2)Man(a1-3)]Man(b1-4)GlcNAc(b1-4)GlcNAc
In short: as §1

[11] = target: Man(a1-3)[Man(a1-6)]Man(b1-4)GlcNAc(b1-4)GlcNAc
In short: as §1

[12] = target: Neu5Ac(a2-3)Gal(b1-4)[Fuc(a1-3)]GlcNAc(b1-3)Gal(b1-4)GlcNAc
In short: as §1

[13] = target: Neu5Ac(a2-8)Neu5Ac
In short: as §1

B1: RS-IIL (Ralstonia solanacearum) (protein)
chain: AQQGVFTLPANTSFGVTAFANAANTQTIQVLVDNVVKATFTGSGTSDKLLGSQVLNSGSGAIKIQVSVNGKPSDLVSNQTILANKLNFAMVGSEDGTDNDYNDGIAVLNWPLG
glycan array binding signal (z-score) [1]: 0.021 | glycan array binding signal (z-score) [2]: 0.302 | glycan array binding signal (z-score) [3]: -0.381 | glycan array binding signal (z-score) [4]: -0.389 | glycan array binding signal (z-score) [5]: -0.385 | glycan array binding signal (z-score) [6]: -0.266 | glycan array binding signal (z-score) [7]: -0.389 | glycan array binding signal (z-score) [8]: 4.58 | glycan array binding signal (z-score) [9]: 5.58 | glycan array binding signal (z-score) [10]: 4.71 | glycan array binding signal (z-score) [11]: 4.76 | glycan array binding signal (z-score) [12]: -0.268 | glycan array binding signal (z-score) [13]: -0.388
